# Shown are actives, neighbours in structure and some others; about 2.2% of the full set was active somewhere.
# Ba/F3 V617F tox: reduce viability of Ba/F3 cells dependent on JAK2V617F. hit rate 1.1% among 220,000. inhibition, % at 5.6 µM. Ba/F3 EpoR-JAK2V617F viability, ATP luminescence;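 active = inhibition above the campaign mean plus 3 SD over all tested compounds, cut at about 24% in these data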;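 note: cytokine-independent growth of Ba/F3 cells driven by EpoR plus mutant JAK2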
# APP transl inh: APP translation inhibition. SH-SY5Y APP 5'UTR-luciferase reporter, luminescence. inhibition, % at 2 µM. hit rate 0.82% among 190,000;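 active = inhibition above a set limit, derived from the sample mean plus 3 SD, cut at about 45% in these data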
# IEC-6 tox: IEC-6 cytotoxicity, counter-screen for KLF5 inhibitors. hit rate 0.78% among 290,000. inhibition, % at 5 µM. luminescence viability; in the data active = inhibition above about 22%
# BaF3 parental: reduces parental Ba/F3 cell viability, JAK2V617F counter-screen; hit rate 1.1% among 220,000; inhibition, % at 5.6 µM; CellTiter-Glo ATP luminescence;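 active = inhibition above a per-campaign cutoff, the mean inhibition of all tested compounds plus 3 SD, cut at about 27% in these data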
# KLF5 inh: suppresses KLF5 promoter-driven expression; DLD-1 KLF5 promoter-luciferase reporter, luminescence; inhibition, % at 5 µM; hit rate 0.23% among 290,000; AID 1700;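 active = inhibition above a per-plate limit of that plate's mean compound inhibition plus 3 SD, cut at about 60% in these data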;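 note: higher means less KLF5 promoter-driven luciferase light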
# aSyn UTR inh: MLPCN primary screen, SNCA 5' untranslated region. alpha-synuclein 5'UTR reporter, inhibitor activity. hit rate 0.82% among 300,000. AID 1813. inhibition, % (tested at 7.5 µM); in the data active = inhibition above about 60%;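 note: H4 neuroglioblastoma cells stably carrying SNCA 5'UTR luciferase fusion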
# A number is an active result; - = inactive; . = no result given.
SMILES,Ba/F3 V617F tox,APP transl inh,IEC-6 tox,BaF3 parental,KLF5 inh,aSyn UTR inh
O=C(CN1C(=O)c2ccccc2S1(=O)=O)NCc1cccs1,.,.,-,.,-,-
O=C(CSCc1ccc([N+](=O)[O-])cc1)N/N=C/c1ccncc1,-,-,-,83.8,-,-
Cc1ccc(NC(=O)c2cc3ccccc3oc2=N)cc1,.,.,-,.,-,82
CC(=O)N1CCN(C(=O)c2cc(=O)c3ccccc3o2)CC1,.,.,-,.,-,-
Cc1ccc(NC(=O)N2CCCC2C(=O)NCCC2=CCCCC2)cc1 (centres undefined),-,48,-,-,-,-
COc1ccc(/C=C/C(=O)O)cc1O,.,.,.,.,.,-
OC(COc1ccc(CNCCc2ccc(C(F)(F)F)cc2)cc1)CN1CCCCC1 (centres undefined),102,-,99,103,-,82
CC1=NN(C(N)=S)C(=O)C1N=Nc1ccc(O)cc1 (centres undefined),37.1,-,-,58.4,-,-
Cc1cc(N2CCN(c3ccc([N+](=O)[O-])c4cccnc34)CC2)c2ccccc2n1,-,-,-,-,-,83.7
CCSc1nnc([C@H](Cc2ccccc2)NC(=O)OC(C)(C)C)o1,-,-,-,-,-,-
O=C(CNC(=O)c1ccc(Cl)c([N+](=O)[O-])c1)OC1CCCCC1=O (centres undefined),.,.,.,.,.,-
CCCC(c1nnnn1CC1CCCO1)N1CCN(c2cc(Cl)ccc2C)CC1 (centres undefined),-,-,-,31,-,-
CC1SCC(NC(=O)c2ccc(Cl)cc2)CS1 (centres undefined),-,.,-,46,-,-
Cc1ccc2[nH]c(=O)c(CN(Cc3ccco3)S(=O)(=O)c3c(C)ccc4nsnc34)cc2c1,-,-,-,-,-,-
CCOc1ccc(N/C=C/C(=O)c2ccccc2)c([N+](=O)[O-])c1,-,-,-,-,-,86.7
O=C(CCN1C(=O)/C(=C/c2ccccc2Cl)SC1=S)Nc1ccccc1C(=O)O,.,.,-,.,-,-
COc1ccc(OC)c(C(=O)NC2CC(C)(C)Cc3c2cnn3-c2ccccc2)c1 (centres undefined),.,.,-,.,-,67
COC(=O)c1ccc(-c2ccc(Cl)cc2)nc1C,-,-,-,-,-,-
CCCCC(=O)NC(c1ccc([N+](=O)[O-])cc1)c1c(O)ccc2ccccc12 (centres undefined),-,-,-,-,-,-
Cc1[nH]n(-c2ccccc2)c(=O)c1N=Nc1c(O)cc(S(=O)(=O)N(C)C)c2ccccc12,.,.,.,.,.,70.7
Cc1ccccc1-c1nc2cc(NC(=O)C3CC3)ccc2o1,.,.,-,.,-,-
CCCN1CCC(NC(=O)Nc2cc(Cl)ccc2OC)CC1,-,-,-,90,-,-
Cn1c(=O)c2c(nc(Cl)n2CC(=O)NC2(C#N)CCCCC2)n(C)c1=O,.,.,.,.,.,-
O=C1CCCCC1C(O)c1ccc(Cl)cc1 (centres undefined),-,.,-,-,-,-
COc1cc(NC(=O)C2CCN(S(=O)(=O)c3ccc4[nH]c(=O)oc4c3)CC2)cc(OC)c1,.,.,-,.,-,-
SMILES,Ba/F3 V617F tox,APP transl inh,IEC-6 tox,BaF3 parental,KLF5 inh,aSyn UTR inh
O=[N+]([O-])c1cccc(-c2c[n+]3c(n2-c2ccccc2)SCC3)c1,34.9,-,-,65.0,-,.
Clc1ccc(-c2c[n+](Cc3ccc(Cl)c(Cl)c3)c3n2CCC3)cc1,26,-,-,39,-,.
COc1ccc(NC(=O)CCc2nnc3ccc(N4CCC(C)CC4)nn23)cc1OC,.,.,-,.,-,-
Cc1ccc2nc(NC(=O)CCCC(=O)O)sc2c1,-,60,-,-,-,102
COc1cccc(-c2csc(N3CCN(C(=S)Nc4ccc(Cl)cc4)CC3)n2)c1,38.2,-,-,38.5,-,-
O=C(Nc1ccccn1)c1onc2c1CCCC2,-,-,-,-,-,96
O=C(O)CCCC(=O)Nc1ccc(C(=O)NCc2cccnc2)cc1,-,-,-,-,-,-
COc1cc(/C=C2\NC(=S)NC2=O)ccc1OCc1cccc(C(=O)O)c1,.,.,-,.,-,-
COc1ccc(NS(=O)(=O)c2cc(NC(=O)CC3CCCC3)ccc2N2CCOCC2)cc1,-,-,-,32,-,-
CCn1c(SCC(=O)N/N=C(\C)c2ccncc2)nnc1-c1ccc(C)cc1,-,.,-,-,-,-
COc1ccccc1N1C(=O)c2cccc3c(C(=O)O)ccc(c23)C1=O,-,-,-,-,-,-
Cc1nc(C(=O)O)cc2c1[nH]c1ccccc12,.,.,.,.,.,-
CC(C)CCNC(=O)c1ccc(Cn2c(=S)[nH]c3ccccc3c2=O)cc1,.,.,-,.,-,-
Cc1ccc(C[n+]2cccc(-c3ccccc3)c2)c(C)c1,76.8,-,-,69.2,-,-
COc1cc2c(C(=O)N3CCN(c4cccc(Cl)c4)CC3)cn(C)c(=O)c2cc1OC,-,-,-,-,-,-
COc1ccc(/C=C2/SC(=S)N(CCCC(=O)Nc3ccc(O)cc3)C2=O)cc1,-,.,-,-,-,68
O=C(NC(Cc1ccccc1)C(=O)O)/C(=C/c1cccc([N+](=O)[O-])c1)NC(=O)c1cccc(Br)c1 (centres undefined),.,.,-,.,-,-
Oc1c(Cl)cc(Cl)cc1/C=N/Nc1ncc(Br)cn1,-,81,-,-,-,-
N#Cc1c(NC(=O)CSc2ncn[nH]2)sc2c1CCCC2,-,.,-,-,-,84.1
COc1ccc(C(C)=O)cc1COC(=O)c1ccc(N)c([N+](=O)[O-])c1,-,-,31,-,-,-
O=C(Cn1ccc2cc(S(=O)(=O)N3CCCC3)ccc21)NCc1ccco1,.,.,-,.,-,-
OCc1nc2c(ccc3ccccc32)[nH]1,.,.,-,.,-,-
Cc1oc2c(O)c(O)ccc2c(=O)c1-c1ccccc1,.,.,.,.,.,-
Cc1cc(C)cc(Cn2ncc(Cl)c(Cl)c2=O)c1,-,58.2,-,-,-,-
Cc1sc2nc3c4ccccc4c(NCc4ccco4)nn3c(=O)c2c1C,-,-,-,-,-,.
SMILES,Ba/F3 V617F tox,APP transl inh,IEC-6 tox,BaF3 parental,KLF5 inh,aSyn UTR inh
O=[N+]([O-])c1ccc(C(O)C23CN4CN(CN(C4)C2)C3)cc1 (centres undefined),-,-,-,-,-,-
O=C(Nc1ccc(F)cc1)Nc1ccc(N2CCCC2)c(S(=O)(=O)Nc2ccccc2Cl)c1,-,-,-,-,-,-
CCn1c(/C=C/Nc2ccccc2)[n+](CC)c2ccc(Cl)cc21,-,-,-,-,-,-
CC(C)(C)C(=O)NC(=S)Nc1cccc(C(=O)O)c1,-,-,-,-,-,-
Cn1c(-c2ccc3c(c2)OCO3)cnc1NCc1cccc(O)c1,-,-,-,90,-,-
Cc1ccc(Nc2nc(N)nc(CN3CCC(C)CC3)n2)c(C)c1,-,-,-,88.9,-,-
CCOc1cc(/C=C2/NC(=O)N(Cc3ccccc3F)C2=O)ccc1O,95.2,-,-,72.4,-,-
COc1cc(NC(=O)c2cccc(C)c2)ccc1NC(=O)c1cc2ccccc2o1,.,.,-,.,-,-
NC1=NC(c2ccccc2)N=C(Nc2ccccc2)N1 (centres undefined),-,.,-,68,-,-
CC(=O)Nc1ccc(Nc2nc(-c3c(C)nc4ccccn34)cs2)cc1,.,.,.,.,.,87

# Screening data: PubChem BioAssay, several laboratories
